# Results reported in PubChem BioAssay (NCI).
# The panel holds about 83,000 compounds, 20% with a hit somewhere; the sample as a whole holds those more often.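 Single-concentration screen, 48 h exposure, 96-well plates. Endpoint: percent growth. Below 10 = active.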 Active and inactive are the calls of the source.
# Test system: SF-268 CNS
# Assay: NCI-60 one-dose screen, 48 h (100 = growth as untreated, 0 = no growth, -100 = all killed)
# Conditions: 10 µM unless noted
row,Structure (SMILES),growth
1,O=C1C(Cl)=C(NCCCN2CCOCC2)C(=O)c2ccccc21,106% (inactive)
2,COC(=O)c1cc(-c2ccc(C)cc2)n(C(=O)CSc2nc3sc(C(N)=O)c(C)c3c(=O)n2Cc2ccccc2)n1,108% (inactive)
3,COc1cccc(OC)c1OC(=O)c1ccccc1,111% (inactive)
4,Oc1ccc2ccccc2c1C1NN=C(c2ccccc2)S1 (stereo not given),20.9% (inactive)
5,CCCCC/C=C\C/C=C/CCCCCCCCNC(=O)Nc1ccc([N+](=O)[O-])cc1,42.5% (inactive)
6,Clc1ccc(Nc2ccnc(N3CCN(c4ccnc5cc(Cl)ccc45)CC3)n2)cc1,57.3% (inactive)
7,Cc1ccc(S(=O)(=O)N(c2ccc(Cl)cc2)c2ccc(Br)cc2C(=O)O)cc1,111% (inactive)
8,CCN1CCN(C(=S)SCC(=O)Nc2nc3ccc(OC)cc3s2)CC1,92.5% (inactive)
9,Cn1c2ccccc2c2nn(Cc3ccccc3)c(=O)nc21,103% (inactive)
10,Clc1ccc2c(N3CCN(c4ccnc(NC5CCCCC5)n4)CC3)ccnc2c1,71.6% (inactive)
11,Cn1c2ccccc2c2nn(C(=O)c3ccccc3)c(=O)nc21,111% (inactive)
12,COc1ccc(OC2=C(C#N)C(=N)N3c4ccccc4Sc4ccccc4C3N2)cc1 (stereo not given),89.2% (inactive)
13,NC(=S)N/N=C1\c2ccccc2-c2c(F)c(F)c(F)c(F)c21,85.3% (inactive)
14,NC(=O)c1cc(I)ccc1NC(=O)COc1ccc(Cl)cc1Cl,97.5% (inactive)
15,CCC12CCC3c4ccc(O)cc4CCC3C1CC(O)C2O (stereo not given),103% (inactive)
16,O=C1NC(=O)C(CSc2ccccc2)(c2ccccc2)N1 (stereo not given),123% (inactive)
17,C=C(C)COC(=O)c1ccccc1C(=O)OCC1(C)CO1 (stereo not given),93.6% (inactive)
18,COc1ccc(NC(=O)COc2ccccc2)c(C(N)=O)c1,50.7% (inactive)
19,O=c1nc(NO)[nH]c(=O)n1Cc1ccc(F)cc1,104% (inactive)
20,NC(=O)c1cc(I)ccc1NC(=O)COc1ccccc1,46.4% (inactive)

row,Structure (SMILES),growth
1,O=C(Nc1ccccc1O)c1ccc(NS(=O)(=O)c2cccc3cccnc23)cc1,44% (inactive)
2,CC(=O)OC[C@H](O)[C@@]1(O)CC[C@H]2[C@@H]3CCC4=CC(=O)CC[C@]4(C)[C@H]3[C@@H](O)C[C@@]21C,97.1% (inactive)
3,COc1cc(NC(=O)COc2ccccc2)c(C(N)=O)cc1OC,53.4% (inactive)
4,COc1ccc(Nc2[nH]n(C3=Nc4ccccc4Sc4ccccc43)c(=O)c2C#N)cc1,67.2% (inactive)
5,COc1c(Cl)ccc2c(-c3nc4cc(Cl)c(F)cc4s3)cc(=O)oc12,29.5% (inactive)
6,Cn1c2ccc(Cl)cc2c2nn(C(=O)c3ccccc3)c(=O)nc21,104% (inactive)
7,CC(=O)Nc1ccc(S(=O)(=O)N/N=C\c2ccc(Cl)c(Cl)c2)cc1,100% (inactive)
8,COc1ccc(/C=C(\C#N)c2ccc(OC)cc2)cc1,78.4% (inactive)
9,CCCCNNC(=O)c1ccc(Br)cc1,56.4% (inactive)
10,CC(=O)c1cc(C)c(OC(=O)c2ccccc2)c(C)c1,107% (inactive)
11,Clc1nc(-c2ccccn2)nc2sc3c(c12)CCCCCC3,94.6% (inactive)
12,Cc1ccc(C(=O)Nc2ccccc2N)cc1,69.6% (inactive)
13,Oc1ccccc1/C=N/Nc1nc2ccccc2s1,32.3% (inactive)
14,COc1cccc(OC(=O)c2ccccc2)c1OC(=O)c1ccccc1,72.4% (inactive)
15,COC(=O)c1ccc(C(=O)Nc2ccccc2N)cc1,65.4% (inactive)
16,CCSc1nnc2c3cc(Br)ccc3n(C)c2n1,107% (inactive)
17,N#CCCN1CCN(CCC#N)C1=S,99.4% (inactive)
18,COC(=O)/C=C1/CCC2C3CCC4=CC(=O)C(Br)CC4(C)C3C(=O)CC12C (stereo not given),95.6% (inactive)
19,NC(=O)c1cc(Cl)ccc1NC(=O)COc1ccccc1,66.2% (inactive)
20,CN1CCN(CCCn2c3c(sc4ncccc43)c(=O)n3nnc(-c4ccccc4)c23)CC1,91% (inactive)
